Bioassay records: PubChem, several laboratories
OPRM1-OPRD1 inv = inverse agonist of human OPRM1-OPRD1 heterodimerization; P35372+P41143; cell-based MOR-DOR heterodimer luminescence, inverse agonism; inhibition, % at 9.3 µM; actives 0.21% (n = 340,000); AID 504357; in the data active means inhibition above about 22%, passing the limit was not always enough;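 further: 0% = cells with DMSO and 100% = wells without cells with DMSO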
Target sequence (P35372 whole entry, looked up): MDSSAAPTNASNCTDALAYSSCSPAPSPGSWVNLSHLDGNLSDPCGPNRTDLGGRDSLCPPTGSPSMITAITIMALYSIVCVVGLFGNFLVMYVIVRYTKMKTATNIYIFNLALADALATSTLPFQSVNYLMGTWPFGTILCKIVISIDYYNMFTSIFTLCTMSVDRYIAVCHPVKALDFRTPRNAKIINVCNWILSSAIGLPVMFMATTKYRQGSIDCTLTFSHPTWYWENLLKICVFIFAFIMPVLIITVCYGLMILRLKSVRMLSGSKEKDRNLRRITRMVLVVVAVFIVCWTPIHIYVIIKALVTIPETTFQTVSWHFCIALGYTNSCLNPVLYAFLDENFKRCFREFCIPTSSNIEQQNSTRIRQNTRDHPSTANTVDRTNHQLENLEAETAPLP
Target sequence (P41143 whole entry, looked up): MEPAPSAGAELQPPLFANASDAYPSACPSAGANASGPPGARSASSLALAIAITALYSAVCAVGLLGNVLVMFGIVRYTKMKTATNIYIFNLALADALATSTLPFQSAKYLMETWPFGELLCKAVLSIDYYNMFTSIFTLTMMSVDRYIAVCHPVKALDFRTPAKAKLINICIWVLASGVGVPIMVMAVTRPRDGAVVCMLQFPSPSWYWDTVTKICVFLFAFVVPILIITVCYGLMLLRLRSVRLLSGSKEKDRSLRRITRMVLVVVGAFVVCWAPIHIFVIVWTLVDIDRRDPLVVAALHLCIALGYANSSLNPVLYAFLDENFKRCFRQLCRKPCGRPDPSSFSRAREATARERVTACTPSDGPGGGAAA
beta cell repl = inducers of beta-cell replication in MIN6 cells. MIN6 cells proliferation, ATPlite luminescence, 48 h; cells starved in 0.2% serum; 100% = growth in 10% serum. proliferation, % at 10 µM. actives 0.29% (n = 330,000). AID 2380;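 active means compounds whose signal lies at least 3.5 SD above the mean of all wells on their plate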;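 further: 0% = DMSO-treated cells in low-serum medium and 100% = 10% serum control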
HTR5A inv ag = counter-screen for OPRM1-OPRD1 inverse agonists: human HTR5A inverse agonism. actives 0.083% (n = 340,000). HTR5A cell line, luminescence. inhibition, % at 9.3 µM; in the data active means inhibition mostly above about 23%, no sharp cut-off; inactive means mostly below about 18%;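 further: 0% = cells with DMSO and 100% = no-cell wells with DMSO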
MOR-DOR ag = agonists of human mu-delta opioid receptor heterodimerization. P35372+P41143. cells, OPRM1-OPRD1 heterodimerization, luminescence. activation, % at 9.3 µM. actives 0.3% (n = 340,000); in the data active means activation above about 18%;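 further: 0% = vehicle-treated cells and 100% = reference agonist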
V-ATPase pHluor = regulators of yeast V-ATPase proton transport; S. cerevisiae, pHLuorin cytosolic pH fluorescence; actives 0.37% (n = 350,000); response, % at 10 µM; in the data active means response mostly above about 7.3%, no sharp cut-off; inactive means mostly below about 5.4%; further: actives read high
HTR5A ag ctr = activates human HTR5A in OPRM1-OPRD1 agonist counter-screen. P47898. HTR5A agonist assay, luminescence, cell-based. activation, % at 9.3 µM. actives 0.61% (n = 340,000); in the data active means activation mostly above about 9.5%, no sharp cut-off; inactive means mostly below about 7.6%;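 further: 0% = cells with vehicle only and 100% = reference agonist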
* = called active by the depositor. Rows were chosen to be rich in hits. Some 1.7% of all compounds tested hit in one or more screens of this group.

For CCOc1ccc(-c2c(C(=O)N/N=C/c3ccc(C)o3)nnn2-c2nonc2N)cc1 the results were OPRM1-OPRD1 inv 17, beta cell repl 0, HTR5A inv ag 0, MOR-DOR ag -3, V-ATPase pHluor -2 and HTR5A ag ctr 0.
`Cc1ccn2c(C(=O)NNC(=O)Nc3ccc(Cl)cc3)c(C)nc2c1` gave OPRM1-OPRD1 inv 7, beta cell repl 6, HTR5A inv ag 3, MOR-DOR ag -1, V-ATPase pHluor 4 and HTR5A ag ctr 5.
For Cc1[nH]nc2nc(SCC(=O)NCCC3=CCCCC3)n(-c3ccc(Br)cc3)c(=N)c12 the results were OPRM1-OPRD1 inv -124, beta cell repl -7, HTR5A inv ag -56, MOR-DOR ag 25*, V-ATPase pHluor -2 and HTR5A ag ctr 15*.
Screening O=C1C(SCCO)=C(SCCO)C(=O)c2ccccc21 returned OPRM1-OPRD1 inv -7, beta cell repl -8, HTR5A inv ag 41*, MOR-DOR ag 1, V-ATPase pHluor -1 and HTR5A ag ctr -10.
For Cc1ccc2nc(-c3ccccc3)cc(C(=O)N(C)CC(=O)Nc3ccccc3Br)c2c1 the results were OPRM1-OPRD1 inv -8, beta cell repl -4, HTR5A inv ag -11, MOR-DOR ag 2, V-ATPase pHluor 0 and HTR5A ag ctr 2.
COc1ccc(NC(=O)CC2SC3=NCCN3C2=O)cc1 (stereo not drawn) was read as OPRM1-OPRD1 inv 0, beta cell repl -3, HTR5A inv ag 15, MOR-DOR ag 0, V-ATPase pHluor 0 and HTR5A ag ctr -5.
O=C(c1c(Cl)cccc1Cl)N1CCN(c2ncccn2)CC1 was read as OPRM1-OPRD1 inv 19, beta cell repl 1, HTR5A inv ag -25, MOR-DOR ag -4, V-ATPase pHluor 2 and HTR5A ag ctr 7.
Screening CCOc1ccc2oc(C(=O)Nc3ccc(N4CCOCC4)cc3)c(C)c2c1 returned OPRM1-OPRD1 inv -8, beta cell repl -1, HTR5A inv ag 11, MOR-DOR ag 2, V-ATPase pHluor -1 and HTR5A ag ctr 14*.
For Cc1ccc2cc(CCNS(=O)(=O)c3ccc(Br)cc3)c(=O)[nH]c2c1C the results were OPRM1-OPRD1 inv -3, beta cell repl 1, HTR5A inv ag -15, MOR-DOR ag 1, V-ATPase pHluor -2 and HTR5A ag ctr 7.
Screening O=C(c1ccc2c3c(cccc13)CC2)C1CCCN(C(=O)c2ccc(=O)[nH]c2)C1 (stereo not drawn) returned OPRM1-OPRD1 inv -6, beta cell repl -2, HTR5A inv ag -35, MOR-DOR ag 1, V-ATPase pHluor 0 and HTR5A ag ctr 13*.
`Cc1cc(NC(=O)CSc2nccn2C)n(-c2ccccc2)n1` gave OPRM1-OPRD1 inv -6, beta cell repl -2, HTR5A inv ag -20, MOR-DOR ag 1, V-ATPase pHluor 1 and HTR5A ag ctr 14*.
`CC(C)(C)c1nnc(NC(=O)CCS(=O)(=O)c2ccccc2)s1` gave OPRM1-OPRD1 inv 1, beta cell repl -1, HTR5A inv ag -20, MOR-DOR ag 0, V-ATPase pHluor 0 and HTR5A ag ctr 2.
O=C(NC1CCN(C(=O)Nc2cccc(Cl)c2)CC1)C1CCCCC1 was read as OPRM1-OPRD1 inv -3, beta cell repl -2, HTR5A inv ag -15, MOR-DOR ag 0, V-ATPase pHluor 15* and HTR5A ag ctr 3.
Screening CCOC(=O)C1CCN(c2ccc([N+](=O)[O-])cc2)CC1 returned OPRM1-OPRD1 inv 14, beta cell repl -1, HTR5A inv ag -1, MOR-DOR ag -3, V-ATPase pHluor -1 and HTR5A ag ctr 13*.
For Cn1ncc2c(O/N=C(\N)c3ccc(C(F)(F)F)cc3)ncnc21 the results were OPRM1-OPRD1 inv -196, beta cell repl -4, HTR5A inv ag 1, MOR-DOR ag 39*, V-ATPase pHluor 0 and HTR5A ag ctr 48*.
Screening CC(C)(C)c1ccc(OCc2ccc(C(=O)N/N=C/c3ccc(O)c(O)c3)cc2)cc1 returned OPRM1-OPRD1 inv -24, beta cell repl -6, HTR5A inv ag -22, MOR-DOR ag 5, V-ATPase pHluor 0 and HTR5A ag ctr 8.8*.
Screening CN(c1ccccc1)S(=O)(=O)c1cccc(NC(=O)CCNC(=O)c2ccco2)c1 returned V-ATPase pHluor -1.
`COC(=O)CN(c1cc(OC)ccc1OC)S(=O)(=O)c1ccc(OC)c(OC)c1` gave OPRM1-OPRD1 inv 11, beta cell repl -2, HTR5A inv ag -17, MOR-DOR ag -2, V-ATPase pHluor -2 and HTR5A ag ctr 9.2*.
`CCc1cccc2c(/C=N/NC(=O)c3cccc(S(=O)(=O)Nc4ccccc4Cl)c3)c[nH]c12` gave OPRM1-OPRD1 inv -6, beta cell repl -3, HTR5A inv ag 0, MOR-DOR ag 1, V-ATPase pHluor 1 and HTR5A ag ctr 2.
For COc1ccc(CCC(=O)Nc2ccc(Cl)c(S(=O)(=O)N3CCCC3)c2)cc1 the results were OPRM1-OPRD1 inv -15, beta cell repl -5, HTR5A inv ag -31, MOR-DOR ag 3, V-ATPase pHluor -5 and HTR5A ag ctr 10.
Screening COc1cccc(-n2cc(CNCc3cn(C)nc3-c3ccccc3F)cn2)c1 returned OPRM1-OPRD1 inv -27, beta cell repl -3, HTR5A inv ag 1, MOR-DOR ag 5, V-ATPase pHluor 14* and HTR5A ag ctr 0.
`Cc1c(NC(=O)/C(C#N)=C/c2ccc(-c3ccc(Cl)c(Cl)c3)o2)c(=O)n(-c2ccccc2)n1C` gave OPRM1-OPRD1 inv 13, beta cell repl 0, HTR5A inv ag 0, MOR-DOR ag -2, V-ATPase pHluor 4 and HTR5A ag ctr 0.
CC1(C)CC(=O)C=C(Nc2ccc(F)cc2)C1 was read as OPRM1-OPRD1 inv -1, beta cell repl -1, HTR5A inv ag 5, MOR-DOR ag 0, V-ATPase pHluor 14* and HTR5A ag ctr 5.
Cc1cc(C)c(NC(=O)CSc2nnc(CNC(=O)c3ccco3)o2)c(C)c1 was read as OPRM1-OPRD1 inv 11, beta cell repl -1, HTR5A inv ag 4, MOR-DOR ag -2, V-ATPase pHluor 2 and HTR5A ag ctr 0.
For O=C(COc1ccc(F)cc1F)Nc1cccnc1 the results were OPRM1-OPRD1 inv 9, beta cell repl 1, HTR5A inv ag -6, MOR-DOR ag -2, V-ATPase pHluor 2 and HTR5A ag ctr 5.
For C[C@@H]1CN([C@H](C)CO)C(=O)c2cc(NC(=O)Nc3ccc(F)cc3)ccc2O[C@@H](C)CCCCO[C@H]1CN(C)S(=O)(=O)c1cccs1 the results were V-ATPase pHluor 0.
N#Cc1ccc(CN2CCN(C(=O)c3ccc(S(=O)(=O)NCc4ccco4)cc3)CC2)cc1 was read as OPRM1-OPRD1 inv -2, beta cell repl 0, HTR5A inv ag -42, MOR-DOR ag 0, V-ATPase pHluor 0 and HTR5A ag ctr 12*.
